This is part of a sample that, as a whole, favours compounds with a hit. Of some 83,000 tested, about 20% had one in any assay.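 Activity criterion: percent growth below 10, measured after cells in 96-well plates were exposed to a single compound concentration for 48 hours.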 The source made the active and inactive calls.
Experiments:
Test in all cases: NCI-60 one-dose screen, 48 h (100 = growth as untreated, 0 = no growth, -100 = all killed)
HCT-15 colon = conditions: 10 µM unless noted
HT29 colon = conditions: 10 µM unless noted
SNB-75 CNS = conditions: 10 µM unless noted
SNB-19 CNS = conditions: 10 µM unless noted
U251 CNS = conditions: 10 µM unless noted
PC-3 prostate = conditions: 10 µM unless noted
UACC-62 melanoma = conditions: 10 µM unless noted
LOX IMVI melanoma = conditions: 10 µM
SK-MEL-28 melanoma = conditions: 10 µM unless noted
SK-MEL-5 melanoma = conditions: 10 µM unless noted

Measured: growth

O=C(NNc1nc2cc(C(F)(F)F)ccc2n2cccc12)c1cnccn1
active: HCT-15 colon -49.6% | HT29 colon 2.58% | SNB-75 CNS -69.4% | SNB-19 CNS -56.6% | U251 CNS -95.5% | PC-3 prostate -54.8% | UACC-62 melanoma -41.1% | LOX IMVI melanoma -67% | SK-MEL-28 melanoma -36.8%

O=C(Cn1c(/C=C/c2cccc([N+](=O)[O-])c2)nc2ccccc2c1=O)Nc1ccccc1
inactive: HCT-15 colon 66.2% | HT29 colon 71.1% | SNB-75 CNS 70.1% | SNB-19 CNS 81.3% | U251 CNS 11.8% | PC-3 prostate 78.4% | UACC-62 melanoma 50.9% | SK-MEL-28 melanoma 85.4%

Nc1n[nH]c2cccc(C#Cc3cccc(NC(=O)c4cccc(Cl)c4)c3)c12
inactive: HCT-15 colon 20% | HT29 colon 37.8% | SNB-75 CNS 35.7% | SNB-19 CNS 55.2% | U251 CNS 46.1% | PC-3 prostate 20.5% | UACC-62 melanoma 32.4% | LOX IMVI melanoma 17.7% | SK-MEL-28 melanoma 42.5%

COc1ccc(C(=O)/C=C/c2ccccc2Cl)cc1S(N)(=O)=O
inactive: HCT-15 colon 92.9% | HT29 colon 109% | SNB-75 CNS 107% | SNB-19 CNS 97.4% | U251 CNS 109% | PC-3 prostate 106% | UACC-62 melanoma 92.9% | LOX IMVI melanoma 105% | SK-MEL-28 melanoma 103%

CN1CCN(c2ccc3c(c2)nc(NNC(=O)c2ncccn2)c2cccn23)CC1
inactive: HT29 colon 11.2% | SNB-19 CNS 16.5%
active: HCT-15 colon 1.47% | SNB-75 CNS -46.9% | U251 CNS -38.7% | PC-3 prostate 6.1% | UACC-62 melanoma -35.1% | LOX IMVI melanoma -62.8% | SK-MEL-28 melanoma -27.6%

Cc1cc(N=C2NC(=O)CS2)n[nH]1
inactive: HCT-15 colon 104% | HT29 colon 114% | SNB-75 CNS 107% | SNB-19 CNS 103% | U251 CNS 110% | PC-3 prostate 100% | UACC-62 melanoma 93.5% | LOX IMVI melanoma 94.6% | SK-MEL-28 melanoma 108%

CC(=O)NNc1ccc2nnc(-c3ccccc3)n2n1
inactive: HCT-15 colon 103% | HT29 colon 129% | SNB-75 CNS 90.3% | SNB-19 CNS 97.3% | U251 CNS 101% | PC-3 prostate 107% | UACC-62 melanoma 98.6% | LOX IMVI melanoma 99.3% | SK-MEL-28 melanoma 107%

COc1ccc(NC(=O)Cn2c3c(sc2=O)[C@H]2[C@@H](O)[C@@H](O)[C@H](O)[C@@H]2CS3)cc1
inactive: HCT-15 colon 104% | HT29 colon 110% | SNB-75 CNS 88.5% | SNB-19 CNS 106% | U251 CNS 99.7% | SK-MEL-5 melanoma 106% | UACC-62 melanoma 99.8% | SK-MEL-28 melanoma 103%

COc1ccc(C(=O)/C=C/c2cccc(Cl)c2Cl)cc1S(N)(=O)=O
inactive: SNB-75 CNS 15.2% | UACC-62 melanoma 33%
active: HCT-15 colon -69.4% | HT29 colon -6.28% | SNB-19 CNS 6.23% | U251 CNS -96.3% | PC-3 prostate 5% | LOX IMVI melanoma -78.9% | SK-MEL-28 melanoma -19.1%

CCN1CCN(Cc2ccc(C(=O)Nc3cccc(C#Cc4cccc5[nH]nc(N)c45)c3)cc2C(F)(F)F)CC1
active: HCT-15 colon -87.6% | HT29 colon -10.5% | SNB-75 CNS -62% | SNB-19 CNS -88.7% | U251 CNS -94.6% | PC-3 prostate -14% | UACC-62 melanoma -74.7% | LOX IMVI melanoma -92.6% | SK-MEL-28 melanoma -95%

COc1ccc(C(=O)/C=C/c2cccnc2)cc1S(N)(=O)=O
active: HCT-15 colon 4.61% | LOX IMVI melanoma -15.3%
inactive: HT29 colon 24% | SNB-75 CNS 64.2% | SNB-19 CNS 45.4% | U251 CNS 11.2% | PC-3 prostate 78.4% | UACC-62 melanoma 74.8% | SK-MEL-28 melanoma 65.7%

COc1ccc(C(=O)/C=C/c2ccccc2Br)cc1S(N)(=O)=O
active: HCT-15 colon -91.5% | HT29 colon -17.2% | SNB-19 CNS 1.44% | U251 CNS -95.6% | LOX IMVI melanoma -89.9% | SK-MEL-28 melanoma -27.7%
inactive: SNB-75 CNS 34.1% | PC-3 prostate 21% | UACC-62 melanoma 34.4%

COc1ccc(NC(=O)Cn2c(/C=C/c3cccc([N+](=O)[O-])c3)nc3ccccc3c2=O)cc1
inactive: HCT-15 colon 78.2% | HT29 colon 88% | SNB-19 CNS 72.9% | U251 CNS 36.1% | PC-3 prostate 94% | UACC-62 melanoma 51.5% | LOX IMVI melanoma 50.8% | SK-MEL-28 melanoma 93.7%
active: SNB-75 CNS 1.99%

COc1ccc(/C=C2\C(=N)N=C(SCc3nc4ccccc4[nH]3)NC2=O)cc1
inactive: HCT-15 colon 104% | HT29 colon 116% | SNB-75 CNS 103% | U251 CNS 101% | PC-3 prostate 122% | SK-MEL-5 melanoma 101% | UACC-62 melanoma 103% | LOX IMVI melanoma 98.3% | SK-MEL-28 melanoma 118%

O=C(Cn1nc(-c2ccccc2)ccc1=O)N/N=C/c1ccc(N2CCOCC2)cc1
inactive: HCT-15 colon 97.2% | HT29 colon 113% | SNB-75 CNS 96.4% | U251 CNS 93.2% | PC-3 prostate 102% | SK-MEL-5 melanoma 92.4% | UACC-62 melanoma 83.7% | LOX IMVI melanoma 102% | SK-MEL-28 melanoma 104%

CCCCSc1nc(NCCc2c[nH]c3ccccc23)c(C#N)c(-c2ccc(OC)cc2)n1
inactive: HCT-15 colon 24.9% | HT29 colon 25.1% | SNB-75 CNS 65.4% | U251 CNS 55.2% | PC-3 prostate 23.2% | SK-MEL-5 melanoma 46.2% | UACC-62 melanoma 71.2% | LOX IMVI melanoma 37.7% | SK-MEL-28 melanoma 75.8%

Cc1cc(=O)oc2cc(OCCCCOc3ccc(/C=C/C(=O)Nc4ccccc4N)cc3)ccc12
active: SK-MEL-5 melanoma -66.1% | LOX IMVI melanoma 0.965%
inactive: HCT-15 colon 75.8% | HT29 colon 91.4% | SNB-75 CNS 67% | U251 CNS 60.2% | PC-3 prostate 61% | UACC-62 melanoma 69.2% | SK-MEL-28 melanoma 81.2%

O=c1[nH]c2ccccc2cc1CSc1nccc(-c2ccc3ccccc3c2)n1
inactive: HCT-15 colon 29% | HT29 colon 44.3% | SNB-75 CNS 86.6% | U251 CNS 65.2% | PC-3 prostate 50% | SK-MEL-5 melanoma 57.2% | UACC-62 melanoma 60.9% | LOX IMVI melanoma 67.1% | SK-MEL-28 melanoma 86.3%

CC1(C)CC[C@]2(C(=O)Nc3ccc(F)cc3)CC[C@]3(C)C(=CCC4[C@@]5(C)C[C@@H](O)[C@H](O)[C@@](C)(CO)C5CC[C@]43C)C2C1 (some centres undefined)
active: HT29 colon 5.61% | SK-MEL-5 melanoma -47.6%
inactive: HCT-15 colon 24.1% | SNB-75 CNS 81.7% | U251 CNS 38.3% | PC-3 prostate 11.2% | UACC-62 melanoma 35% | LOX IMVI melanoma 26.5% | SK-MEL-28 melanoma 52.9%

COc1ccc(Cc2nn(CC(=O)N/N=C/c3ccc(F)cc3)c(=O)c3c(C)noc23)cc1
active: SNB-75 CNS -17.4%
inactive: HCT-15 colon 67.2% | HT29 colon 74% | U251 CNS 17.8% | PC-3 prostate 35.9% | SK-MEL-5 melanoma 82.2% | UACC-62 melanoma 44.4% | LOX IMVI melanoma 29.5% | SK-MEL-28 melanoma 35.9%

CC(=O)OC[C@@]1(C)C2CC[C@]3(C)C(CC=C4C5CC(C)(C)CC[C@]5(C(=O)Nc5ccc(Br)cc5)CC[C@]43C)[C@@]2(C)C[C@@H](OC(C)=O)[C@@H]1OC(C)=O (some centres undefined)
active: SK-MEL-5 melanoma 8.44%
inactive: HCT-15 colon 30.6% | HT29 colon 27% | SNB-75 CNS 56.1% | U251 CNS 38.5% | PC-3 prostate 35.5% | UACC-62 melanoma 44.1% | LOX IMVI melanoma 12.2% | SK-MEL-28 melanoma 72.3%

CC(C)CSc1nc(NCCc2c[nH]c3ccccc23)c(C#N)c(-c2ccccc2)n1
inactive: HCT-15 colon 22.6% | SNB-75 CNS 82.8% | U251 CNS 33.5% | PC-3 prostate 17.8% | SK-MEL-5 melanoma 27.3% | UACC-62 melanoma 77.3% | LOX IMVI melanoma 33.3% | SK-MEL-28 melanoma 87.3%
active: HT29 colon 4.54%

O=c1onc(-c2cc3ccccc3nc2Cl)n1-c1cccc2ccccc12
active: SNB-75 CNS 8% | SK-MEL-5 melanoma 3.23%
inactive: HCT-15 colon 21.6% | HT29 colon 39.6% | U251 CNS 54.8% | PC-3 prostate 40.4% | UACC-62 melanoma 29.9% | LOX IMVI melanoma 42% | SK-MEL-28 melanoma 55.9%

Cc1cc(=O)oc2cc(OCCOc3ccc(/C=C/C(=O)Nc4ccccc4N)cc3)ccc12
inactive: HCT-15 colon 39.7% | HT29 colon 30.5% | SNB-75 CNS 36.6% | U251 CNS 30.7% | PC-3 prostate 32.1% | UACC-62 melanoma 33.2% | SK-MEL-28 melanoma 39.9%
active: SK-MEL-5 melanoma -87.6% | LOX IMVI melanoma -73.2%

CCCSc1nc(NCCc2c[nH]c3ccccc23)c(C#N)c(-c2ccc(OC)cc2)n1
inactive: HCT-15 colon 21.8% | HT29 colon 22.5% | SNB-75 CNS 78.9% | U251 CNS 41.5% | PC-3 prostate 15.1% | SK-MEL-5 melanoma 29.5% | UACC-62 melanoma 71.7% | LOX IMVI melanoma 37.1% | SK-MEL-28 melanoma 71.4%

CN(C)c1ccnc(CNCCSC2(c3ccccc3)c3ccccc3C=Cc3ccccc32)c1
active: HCT-15 colon -36.9% | HT29 colon -46.4% | SNB-75 CNS -10.9% | U251 CNS -77.1% | PC-3 prostate -23.3% | SK-MEL-5 melanoma -99.4% | UACC-62 melanoma -32.2% | LOX IMVI melanoma -96.2% | SK-MEL-28 melanoma -64.6%

CCC(C)(C)c1ccc(OCCCCN2CCN(c3ccncc3)CC2)cc1
active: HCT-15 colon -1.1% | HT29 colon 6.61% | U251 CNS -11.8% | SK-MEL-5 melanoma -99.4% | UACC-62 melanoma -74.5% | LOX IMVI melanoma -76.8% | SK-MEL-28 melanoma -6.03%
inactive: SNB-75 CNS 69.5% | PC-3 prostate 19.3%

CCCCSc1nc(NCCc2c[nH]c3ccccc23)c(C#N)c(-c2ccc(F)cc2)n1
inactive: HCT-15 colon 28.8% | HT29 colon 25.4% | SNB-75 CNS 74.2% | U251 CNS 45.6% | PC-3 prostate 28.5% | SK-MEL-5 melanoma 37.6% | UACC-62 melanoma 61.4% | LOX IMVI melanoma 36.1% | SK-MEL-28 melanoma 81.4%

Cc1sc(C(NC(=O)OCCn2c([N+](=O)[O-])cnc2C)C(F)(F)Cl)nc1-c1ccc(OC(F)(F)F)cc1 (centres undefined)
active: HCT-15 colon -92.5% | HT29 colon -83.4% | SNB-75 CNS -32.9% | U251 CNS -85.7% | PC-3 prostate -65.1% | SK-MEL-5 melanoma -99.5% | UACC-62 melanoma -96.1% | LOX IMVI melanoma -98.3% | SK-MEL-28 melanoma -92.2%

Source: PubChem BioAssay (NCI)
